# Results: PubChem BioAssay (NCI)
# Compounds without any hit were thinned out: in the full panel of roughly 83,000, 20% have a hit.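 Treatment: one concentration, 48 hours, 96-well format. Scoring: percent growth, with anything below 10 considered active.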 Values without a mark were called inactive. The source made the active and inactive calls.
# Tested on: BT-549 breast
# Assay: NCI-60 one-dose screen, 48 h (100 = growth as untreated, 0 = no growth, -100 = all killed)
# Conditions: 10 µM unless noted
# Procedure: Growth inhibition of the BT-549 human tumor cell line is measured as a screen for anti-cancer activity. Cells are grown in 96 well plates and exposed to the test compound for 48 hours. Compounds are tested at a single concentration, which is 10^-5 M for most compounds. The reported endpoint is percent growth (GI% or GIPRCNT), where numbers from 0 - 100% represent growth inhibition, and numbers from -100% - 0 represent cell death. For example, a value of 40 represents 60% growth inhibition. A value of 0 means no net growth occurred over the course of the experiment. A value of -40 indicates 40% of cells at the beginning of the experiment died by the end of the experiment. A value of -100 means all cells are dead at the end of the experiment.
# NCI-60 Human Tumor Cell Lines Screen was performed using the standard one-dose NCI protocol, which is described in more detail at https://dtp.cancer.gov/discovery_development/nci-60/default.htm.
# Compounds with GIPRCNT values below 10 were considered active. Activity score was based on GIPRCNT using the following formula: […]
# Score is 0 for GIPRCNT values of 100 or above, 50 for GIPRCNT values of 0, and 100 for GIPRCNT values of -100.
row,SMILES,growth
1,CCCCOc1nc2ccc(Cl)cc2cc1/C=C/C(=O)/C=C/c1ccc(Cl)cc1,36.3%
2,O=C(/C=C/c1ccccc1)Oc1ccc(/C=C/c2cc(OC(=O)/C=C/c3ccccc3)cc(OC(=O)/C=C/c3ccccc3)c2)cc1,102%
3,CC(=O)c1ccc2c(c1)C1C=CCC1[C@H](c1cc3c(cc1Br)OCO3)N2 (stereo not given in full),44.6%
4,COc1cc(NS(C)(=O)=O)ccc1Cc1c2ccccc2nc2ccccc12,-13.9% (active)
5,COc1ccc(/C=C/C(=O)c2ccc(NC(=O)CSc3nnc(-c4cc(OC)c(OC)c(OC)c4)o3)cc2)cc1,-3.02% (active)
6,Cc1ccn2cc(Cc3cc(=O)oc4c3ccc3ccccc34)c(=O)nc2c1,99.5%
7,O=[N+]([O-])c1ccc(NS(=O)(=O)c2cc(Cl)ccc2Cl)c2ccccc12,48%
8,COc1ccc(-c2cc(-c3nnc(SC/C(=N\O)c4ccccc4)n3-c3ccccc3)c3ccccc3n2)cc1,108%
9,Cc1cccc(Cc2cnc(NC(=O)CCc3ccc(C)o3)s2)c1,5.79% (active)
10,O=c1[nH]ccc2nc(N3CCC(O)CC3)nc(Nc3cccc(C(F)(F)F)c3)c12,16.5%
11,Nc1nccc(=S)[nH]1,114%
12,O=C1C(Cl)=C(Nc2cccc3cc4ccccc4nc23)C(=O)c2ccccc21,91.7%
13,COc1cc2nc(C(=O)N3CCCCC3)cc(Nc3ccccc3)c2cc1OC,102%
14,CC1CCc2cc(F)cc3c(=O)c(C(=O)O)cn1c23 (stereo not given),104%
15,COc1ccc(C2=NN(C(=O)COc3ccc(Cl)cc3)C(O)(c3cc(F)c(Cl)cc3Cl)C2)cc1 (stereo not given),115%
16,O=c1cc(Cl)[nH]c(=O)[nH]1,103%
17,COc1ccc2c(c1)/C(=C/c1c(-c3cc(OC)c(OC)c(OC)c3Br)nc3sccn13)C(=O)N2,86.2%
18,Cn1cnc([N+](=O)[O-])c1N1c2ccncc2Sc2ccncc21,113%
19,COc1ccccc1NC(=O)COc1ccc(/C=C2/Oc3cc4occc4c(OC)c3C2=O)cc1OC,93%
20,OC(COc1ccccc1Cl)CN1CCN(c2ccc(Cl)cc2)CC1 (stereo not given),89.9%

row,SMILES,growth
1,O=C(CSc1nnc(-c2cc3c([nH]c4ccccc43)c(-c3cccc(O)c3)n2)n1-c1ccccc1)c1ccccc1,56%
2,Cc1ccc2c(C3C(C#N)=C(N)Oc4cc5ccccc5cc43)cc(=O)oc2c1 (stereo not given),47.9%
3,[2H]c1nc(Nc2ncc(F)c(-c3cc(F)c4nc(C)n(C(C)C)c4c3)n2)c([2H])c([2H])c1CN1CCN(CC)CC1,55.4%
4,COc1ccc(Cl)cc1NC(=O)c1cc2c([nH]1)-c1nc(NC(=O)C(C)(C)C)sc1CC2,71.7%
5,Cc1ccc(/C=C2/C(=O)Nc3cc(Cl)c(-c4csc(N)n4)cc32)cc1,53.4%
6,CS(=O)(=O)Nc1cccc(-c2ccc3ncnc(Nc4ccc(F)c(Cl)c4)c3c2)c1,35.4%
7,O=c1c2ccccc2sc2c(NCCN3CCOCC3)nc3ccccc3c12,73.7%
8,O=[N+]([O-])c1ccc(NS(=O)(=O)c2ccccc2)c2ccccc12,37.2%
9,C=C1C(=O)O[C@H]2[C@H]1CC/C(COC(=O)OC/C1=C/CC[C@@]3(C)O[C@H]3[C@H]3OC(=O)[C@@H](CN(C)C)[C@@H]3CC1)=C\CC[C@@]1(C)O[C@@H]21,-1.01% (active)
10,C=CC(=O)Nc1cccc(Nc2nc(Nc3ccc(OCCOC(F)F)cc3)ncc2F)c1,24.5%
11,COc1ccc(-c2nn(-c3ccc(NC(=O)c4ccc(Cl)c(C(F)(F)F)c4)cc3)cc2-c2ccncc2)cc1Cl,40.5%
12,Nc1ccc(S(=O)(=O)Nc2cc(I)cc(I)c2)cc1,118%
13,c1ccc2c(c1)Oc1cccnc1-n1nccc1-2,101%
14,c1cncc(-c2nc3ccccc3[nH]2)c1,100%
15,CCOc1ccc(NC2=C(Cl)C(=O)c3ccccc3C2=O)cc1,77.6%
16,CC(C)C1(C(C)C)NC(=O)NC1=O,111%
17,CCCCN(CCCC)c1ccc(C(=N)c2ccc(N(C)C)cc2)cc1,-72.4% (active)
18,Cc1ccc(-c2cn3cc([N+](=O)[O-])ccc3n2)cc1,53.9%
19,CCCCCCCCN(CCCCCCCC)CC(O)c1cc(-c2ccccc2)nc2ccc(OC)cc12 (stereo not given),78.8%
20,CCn1c(SCC(=O)c2ccc(Br)cc2)nnc1-c1cc2c([nH]c3ccccc32)c(-c2cccc(O)c2)n1,71.9%
